Experimental data reported in PubChem BioAssay (NCATS).
Inconclusive results are not listed. Calls of active or inactive are those of the source. Unless noted, calls come from the whole dose curve; as a rule, active = well fitted curve in the direction sought with a large enough effect; inconclusive = small, poorly fitted or top-dose-only effect, or another doubt; inactive = no such curve, though single readings can be large; an effect the other way counts as inactive or inconclusive.

Legend:
[1] = biological target: Ubiquitin carboxyl-terminal hydrolase 2 (Homo sapiens) (UniProt O75604); test: qHTS Validation Assay for Inhibitors of Ubiquitin-specific Protease USP2a Using CHOP2 as the Reporter (AID 463106); conditions: USP2a cleavage of CHOP2 reporter, enzymatic; series mostly up to 38.3 µM
In short: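 Readout was coupled fluorescence (Ex 485/Em 531 nm), read 60 min after adding 25 nM final Ub-CHOP2 and 25 nM reporter substrate. Beforehand, 10 nM final USP2 core had 30 min at RT with compound in pH 8.0 buffer. Curves were fitted after normalization to NEM and flagged for artifacts using time-zero reads.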

[2] = biological target: DNA polymerase III PolC-type (Bacillus subtilis (strain 168)) (UniProt P13267); test: qHTS Validation Assay for the Inhibitors of DNA Replication in Gram-Positive Bacteria (AID 485295); conditions: Gram-positive bacterial DNA replication assay; series mostly up to 57.1 µM;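 note: reconstituted holoenzyme with PolC plus beta clamp SSB and primase; PicoGreen fluorescence of double-stranded DNA made on primed circular M13 template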
In short: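 First, compound is mixed with the reconstituted replication complex and held at room temperature. Next, circular single-stranded M13Gori with nucleotides starts synthesis. Finally, PicoGreen in EDTA halts the reaction and stains double-stranded product for fluorescence reading.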

[3] = biological target: Tumor susceptibility gene 101 protein (Homo sapiens) (UniProt Q99816); test: qHTS Validation Assay for Iinhibitors of HIV-1 Budding by Blocking the Interaction of PTAP/TSG101 (AID 485342; calls by dose curve); conditions: TSG101-PTAP binding, fluorescence polarization, 4-point titration; series mostly up to 115 µM
In short: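 Binding of a FITC-tagged PTAP-motif peptide (50 nM) to the Tsg101 binding domain (10 uM) is monitored by fluorescence polarization. Compounds are pin-delivered before peptide addition, and incubation runs 20 min at room temperature.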

[4] = biological target: Beta-2 adrenergic receptor (Homo sapiens) (UniProt P07550); test: qHTS validation assay of beta-arrestin-biased ligands of beta2-adrenergic receptor (AID 485366); conditions: cell-based beta-arrestin recruitment to ADRB2, qHTS; series mostly up to 46.1 µM
In short: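 qHTS, Tango cells, 1500 cells/well, DMEM + 1% FBS. Cpd 18 hr at 37 degrees C. Luciferin/ATP/CoA detection mix, 15 min RT, luminescence read. %Activity from corrected signal; CRC fit, curve class.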

[5] = Quantitative high throughput screen for delayed death inhibitors of the malarial parasite plastid, 48 hour incubation (AID 488752); conditions: Plasmodium falciparum growth; series mostly up to 28.7 µM; note: nearly all actives have a fitted effect of over 65% in size
In short: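 One-generation (48 h) growth assay: a decrease in luciferase signal from an integrated reporter in P. falciparum-infected red cells (0.1% parasitemia, 2% hematocrit) after compound exposure at 37 C indicates parasite inhibition.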

[6] = biological target: Thioredoxin reductase 1, cytoplasmic (Rattus norvegicus) (UniProt O89049); test: qHTS Assay for Substrates of Mammalian Selenoprotein Thioredoxin Reductase 1 (TrxR1) (AID 488772); conditions: purified TrxR1, NADPH consumption substrate assay; series mostly up to 57.1 µM;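 note: a drop in NADPH fluorescence below the no-compound background marks a TrxR1 substrate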
In short: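 In this dual-purpose format, potential substrates are identified from the first fluorescence read after selenite addition, not from the 8-minute delta. Rat enzyme is preincubated with NADPH and then with compound at ~22 deg C.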

[7] = biological target: Thioredoxin reductase 1, cytoplasmic (Rattus norvegicus) (UniProt O89049); test: qHTS Assay for Inhibitors of Mammalian Selenoprotein Thioredoxin Reductase 1 (TrxR1) (AID 488773); conditions: purified TrxR1 enzyme activity; series mostly up to 57.1 µM;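 note: drop in NADPH fluorescence over an 8 min run after selenite addition; nearly all actives have a fitted effect of over 40% in size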
In short: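 Inhibition is scored from the loss of NADPH fluorescence between first and last reads of an 8-min kinetic run. Selenite (400 uM) was the substrate, added after 15 min compound preincubation at room temperature.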

[8] = biological target: Flap endonuclease 1 (Homo sapiens) (UniProt P39748); test: qHTS Validation Assay for the Inhibitors of Human Flap endonuclease 1 (FEN1) (AID 488816); conditions: FEN1 nuclease activity, fluorogenic DNA substrate; series mostly up to 57.1 µM
In short: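 qHTS format: compounds and 10 nM FEN1 incubated 15 min at room temperature before adding 50 nM substrate. Cleavage followed by reads at 0 and 15 min; normalized data fitted to a four-parameter Hill curve.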

[9] = biological target: M-phase phosphoprotein 8 (Homo sapiens) (UniProt Q99549); test: qHTS Validation Assay for Inhibitors for MPP8 Chromodomain Interactions with Methylated Histone Tails (AID 488949); conditions: AlphaScreen MPP8 binding to H3K9me3 peptide; series mostly up to 57.1 µM; note: nearly all actives have a fitted effect of over 55% in size; note: potency is the fitted concentration of half-maximal effect
In short: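 50 nM MPP8 + 50 nM b-H3K9me3 peptide, PBS pH 7.4/0.01% Tween-20, 30 min RT; + cpd 30 min RT; + AlphaScreen donor/Ni-chelate acceptor beads 10 ug/mL final, 30 min dark; luminescence read.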

[10] = biological target: Chromobox protein homolog 1 (Homo sapiens) (UniProt P83916); test: qHTS Validation Assay for Inhibitors of HP1-beta Chromodomain Interactions with Methylated Histone Tails (AID 488953); conditions: HP1-beta chromodomain / methylated histone peptide binding assay; series mostly up to 114 µM;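 note: loss of AlphaScreen luminescence from HP1-beta binding biotinylated H3K9me3 peptide; nearly all actives have a fitted effect of over 50% in size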
In short: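 AlphaScreen proximity signal from streptavidin donor and nickel chelate acceptor beads (final 10 ug/mL) after 30 min dark incubation. Compounds had 30 min at room temperature with preformed complex of 50 nM HP1-beta and 50 nM b-H3(1-18)K9me3 in PBS pH 7.4 with 0.01% Tween-20.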

[11] = biological target: Methanococcus maripaludis chaperonin (MmCpn) (UniProt Q6LX38); test: High-Throughput Screening for Modulators of Cytosolic Chaperonin Activity: MmCpn Primary Screen (AID 488978); conditions: Purified MmCpn ATPase activity, ADP HTRF detection, 10 min; series mostly up to 76.9 µM;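 note: 50 nM MmCpn enzyme hydrolysing 30 µM ATP at 37 °C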
In short: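 Steps: chaperonin 50 nM final; add compound, 5 min RT; start with ATP, 30 uM final; hold 10 min at 37C; add ADP Transcreener HTRF reagent, 5 min; read ex 320, em 590 and 665 nm.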

[12] = biological target: Transient receptor potential cation channel subfamily V member 1 (Homo sapiens) (UniProt Q8NER1); test: HTS Assay for Compounds that Act as Enhancers of the Vanilloid Receptor 1 (AID 488979); conditions: TRPV1-expressing cells, enhancer of channel activity, stimulated with capsaicin at EC20; series mostly up to 41.7 µM
In short: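 Calcium influx kinetics via Fluo-8 (480/520 nm) in TRPV1-expressing cells, 2000/well cultured overnight at 35.5C. Compound-alone read 3 min (agonist phase), followed by EC20 capsaicin challenge for 2 min (enhancer phase).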

[13] = biological target: Thyrotropin receptor (Homo sapiens) (UniProt P16473); test: qHTS Assay for Antagonists of the Thyroid Stimulating Hormone Receptor (AID 488980); conditions: TSHR-expressing cells, cAMP antagonist read-out; series mostly up to 57.5 µM
In short: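 Readout is cAMP by HTRF competition between cellular cAMP and cAMP-d2 for a cryptate-labelled antibody. Antagonism was assessed in TSHR-transfected HEK293 cells stimulated with 4 nM TSH (EC80, final) in the presence of RO 20-1724.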

[14] = biological target: D(1A) dopamine receptor (Homo sapiens) (UniProt P21728); test: HTS Assay for Allosteric Agonists of the Human D1 Dopamine Receptor: Primary Screen for Agonists (AID 488981); conditions: Inducible HEK293 T-REx D1 cells, calcium-flux fluorescence, 180 s kinetic; series mostly up to 41.8 µM
In short: (§1)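 Calcium flux in an inducible, force-coupled HEK293 Trex D1 line (overnight at 30 C): agonist mode is the 180 s kinetic read after compound; potentiator mode is the following 180 s read after dopamine at EC20.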

[15] = biological target: D(1A) dopamine receptor (Homo sapiens) (UniProt P21728); test: HTS Assay for Allosteric Agonists of the Human D1 Dopamine Receptor: Primary Screen for Potentiators (AID 488982); conditions: HEK293 T-REx D1 inducible cells, calcium flux, kinetic fluorescence; series mostly up to 8.37 µM
In short: as §1

[16] = biological target: D(1A) dopamine receptor (Homo sapiens) (UniProt P21728); test: HTS Assay for Allosteric Agonists of the Human D1 Dopamine Receptor: Primary Screen for Antagonists (AID 488983); conditions: D1 receptor cell assay, antagonist mode, qHTS titration; series mostly up to 41.8 µM;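 note: calcium flux response to an EC80 dopamine challenge measured with no-wash dye; nearly all actives have a fitted effect of over 65% in size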
In short: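 Calcium-flux read-out in inducible HEK293 T-REx cells expressing D1, dye-loaded 30–90 min at room temperature. Kinetic reads: 180 s after compound (agonist phase), then 180 s after an EC80 dopamine challenge.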

[17] = qHTS Validation Assay to Find Inhibitors of Chronic Active B-Cell Receptor Signaling (AID 485345; active = well fitted curve in the direction sought with a large enough effect in the main read-out, with a control signal flat, not every such curve was filed as active); conditions: ABC-DLBCL cells, chronic BCR signaling reporter, CBG luciferase; series mostly up to 46.1 µM
In short: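 Read-out: ratio of filter-corrected green (IkappaBalpha fusion) to red (native) luciferase signal in doxycycline-induced TMD8 cells after 4 h at 37C. Titration spanned 46 uM–3 nM; Data were normalised to basal cells and 10 uM MG-132 wells.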

[18] = Quantitative high throughput screen for delayed death inhibitors of the malarial parasite plastid, 96 hour incubation (AID 488745); conditions: Plasmodium falciparum growth; series mostly up to 28.7 µM; note: nearly all actives have a fitted effect of over 70% in size
In short: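 Decreased firefly luciferase luminescence indicates inhibited growth of reporter-integrated P. falciparum after two generations (96 h, 37 C, 5% CO2). Infected erythrocytes at 0.1% parasitemia, 2% hematocrit, in Albumax-supplemented RPMI 1640.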

[19] = biological target: Tyrosyl-DNA phosphodiesterase 1 (Homo sapiens) (UniProt Q9NUW8); test: Confirmation Assay for Inhibitors of Tyrosyl-DNA Phosphodiesterase (TDP1) (AID 489007); conditions: recombinant human TDP1 enzymatic activity, dose-response; note: potency is the fitted concentration of half-maximal effect; nearly all actives have a fitted effect of over 40% in size
In short: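 AlphaScreen assay of tyrosine-FITC cleavage from a biotinylated DNA substrate (15 nM) by E. coli-expressed human Tdp1 (1 nM). Sequence: compound preincubation 15 min, reaction 5 min, bead detection 10 min, all at room temperature. No-enzyme wells give maximum signal.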

[20] = biological target: ATP-dependent 6-phosphofructokinase (Trypanosoma brucei brucei) (UniProt O15648); test: qHTS Validation Assay to Find Inhibitors of T. brucei phosphofructokinase (AID 485368); conditions: T. brucei PFK enzyme assay, qHTS 7-point titration; at 57.5 µM (top of the series)
In short: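 Luminescent ADP detection measures PFK turnover of fructose-6-phosphate (0.5 mM) with ATP (0.1 mM) at pH 8.0. Reaction runs 45 min at room temperature with 1.25 nM enzyme; inhibitors tested as titrations up to 57 uM.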

Measured: Potency

Sequence of M-phase phosphoprotein 8 (Homo sapiens) (Q99549 whole entry, looked up): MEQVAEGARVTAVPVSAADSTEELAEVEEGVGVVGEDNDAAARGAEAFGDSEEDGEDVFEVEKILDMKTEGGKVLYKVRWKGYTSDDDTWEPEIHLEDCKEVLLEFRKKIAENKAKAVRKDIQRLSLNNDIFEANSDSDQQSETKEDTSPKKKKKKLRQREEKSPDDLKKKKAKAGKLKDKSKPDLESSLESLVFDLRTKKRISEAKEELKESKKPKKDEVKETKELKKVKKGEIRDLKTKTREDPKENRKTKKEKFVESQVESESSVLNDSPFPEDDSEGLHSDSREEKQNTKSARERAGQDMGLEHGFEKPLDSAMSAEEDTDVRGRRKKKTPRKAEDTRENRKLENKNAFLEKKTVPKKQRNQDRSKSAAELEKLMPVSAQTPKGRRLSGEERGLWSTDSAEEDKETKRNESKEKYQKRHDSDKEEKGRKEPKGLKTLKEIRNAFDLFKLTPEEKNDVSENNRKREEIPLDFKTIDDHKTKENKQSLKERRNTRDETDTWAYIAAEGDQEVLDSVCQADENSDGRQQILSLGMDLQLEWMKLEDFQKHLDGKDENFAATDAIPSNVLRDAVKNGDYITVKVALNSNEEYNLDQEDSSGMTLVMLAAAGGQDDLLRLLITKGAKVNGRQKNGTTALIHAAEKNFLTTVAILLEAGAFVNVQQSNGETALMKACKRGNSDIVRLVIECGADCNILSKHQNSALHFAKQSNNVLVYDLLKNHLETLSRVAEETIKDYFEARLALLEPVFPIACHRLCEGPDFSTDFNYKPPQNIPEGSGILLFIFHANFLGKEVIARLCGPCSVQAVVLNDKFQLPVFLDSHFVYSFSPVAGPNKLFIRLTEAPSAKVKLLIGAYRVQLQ
Sequence of DNA polymerase III PolC-type (Bacillus subtilis (strain 168)) (P13267 whole entry, looked up): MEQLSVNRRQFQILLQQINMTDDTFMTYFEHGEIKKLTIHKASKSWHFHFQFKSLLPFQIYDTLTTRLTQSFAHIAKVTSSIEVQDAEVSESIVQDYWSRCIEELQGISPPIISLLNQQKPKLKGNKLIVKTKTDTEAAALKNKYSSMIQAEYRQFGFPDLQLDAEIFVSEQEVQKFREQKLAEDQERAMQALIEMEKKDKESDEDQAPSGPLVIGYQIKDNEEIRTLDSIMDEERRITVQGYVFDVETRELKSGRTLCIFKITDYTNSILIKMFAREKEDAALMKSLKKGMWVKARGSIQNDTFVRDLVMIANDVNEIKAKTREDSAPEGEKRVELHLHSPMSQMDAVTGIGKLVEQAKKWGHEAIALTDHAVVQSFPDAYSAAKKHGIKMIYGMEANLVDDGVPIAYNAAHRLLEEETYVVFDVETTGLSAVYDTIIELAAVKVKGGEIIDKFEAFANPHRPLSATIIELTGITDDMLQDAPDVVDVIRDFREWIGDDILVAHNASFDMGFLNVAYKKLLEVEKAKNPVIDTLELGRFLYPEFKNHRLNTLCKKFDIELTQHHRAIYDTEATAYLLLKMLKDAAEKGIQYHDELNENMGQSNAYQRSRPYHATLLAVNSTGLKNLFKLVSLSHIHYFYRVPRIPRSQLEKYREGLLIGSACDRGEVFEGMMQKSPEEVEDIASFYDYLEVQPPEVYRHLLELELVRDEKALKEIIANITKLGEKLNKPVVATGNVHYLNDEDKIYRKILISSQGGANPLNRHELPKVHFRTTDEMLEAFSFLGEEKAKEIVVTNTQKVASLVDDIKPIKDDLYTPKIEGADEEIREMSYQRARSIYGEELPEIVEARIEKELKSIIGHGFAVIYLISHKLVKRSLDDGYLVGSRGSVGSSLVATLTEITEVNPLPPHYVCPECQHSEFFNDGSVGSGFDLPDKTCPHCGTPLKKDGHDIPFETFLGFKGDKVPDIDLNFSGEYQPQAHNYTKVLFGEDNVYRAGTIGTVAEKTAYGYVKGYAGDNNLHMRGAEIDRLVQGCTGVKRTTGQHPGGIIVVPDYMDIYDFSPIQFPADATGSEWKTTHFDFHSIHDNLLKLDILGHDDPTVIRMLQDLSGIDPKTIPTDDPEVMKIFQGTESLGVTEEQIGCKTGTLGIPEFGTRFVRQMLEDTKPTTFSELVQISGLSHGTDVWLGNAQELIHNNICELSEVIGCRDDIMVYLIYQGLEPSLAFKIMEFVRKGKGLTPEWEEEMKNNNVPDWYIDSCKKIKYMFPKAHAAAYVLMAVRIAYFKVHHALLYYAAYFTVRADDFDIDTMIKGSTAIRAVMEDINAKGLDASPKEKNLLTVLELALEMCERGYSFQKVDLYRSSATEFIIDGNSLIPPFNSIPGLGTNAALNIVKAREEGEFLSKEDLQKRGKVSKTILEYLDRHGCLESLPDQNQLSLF
Sequence of Ubiquitin carboxyl-terminal hydrolase 2 (Homo sapiens) (O75604 whole entry, looked up): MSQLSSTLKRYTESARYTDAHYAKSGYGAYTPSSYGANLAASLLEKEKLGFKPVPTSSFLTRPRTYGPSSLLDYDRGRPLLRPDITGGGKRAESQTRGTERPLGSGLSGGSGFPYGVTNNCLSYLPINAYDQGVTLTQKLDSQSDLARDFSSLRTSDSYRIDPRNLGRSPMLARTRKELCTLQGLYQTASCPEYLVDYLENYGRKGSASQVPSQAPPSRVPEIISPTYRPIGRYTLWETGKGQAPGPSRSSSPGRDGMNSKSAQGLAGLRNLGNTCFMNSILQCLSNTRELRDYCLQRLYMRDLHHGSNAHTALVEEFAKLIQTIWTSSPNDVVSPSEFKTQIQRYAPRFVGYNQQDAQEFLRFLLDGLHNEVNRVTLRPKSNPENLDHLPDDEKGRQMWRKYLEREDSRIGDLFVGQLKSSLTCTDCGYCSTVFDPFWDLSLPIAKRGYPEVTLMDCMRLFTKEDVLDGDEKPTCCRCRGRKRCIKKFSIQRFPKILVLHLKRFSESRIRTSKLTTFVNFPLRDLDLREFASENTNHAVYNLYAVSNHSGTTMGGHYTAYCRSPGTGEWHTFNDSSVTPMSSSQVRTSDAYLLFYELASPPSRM
Sequence of Thioredoxin reductase 1, cytoplasmic (Rattus norvegicus) (O89049 whole entry, looked up): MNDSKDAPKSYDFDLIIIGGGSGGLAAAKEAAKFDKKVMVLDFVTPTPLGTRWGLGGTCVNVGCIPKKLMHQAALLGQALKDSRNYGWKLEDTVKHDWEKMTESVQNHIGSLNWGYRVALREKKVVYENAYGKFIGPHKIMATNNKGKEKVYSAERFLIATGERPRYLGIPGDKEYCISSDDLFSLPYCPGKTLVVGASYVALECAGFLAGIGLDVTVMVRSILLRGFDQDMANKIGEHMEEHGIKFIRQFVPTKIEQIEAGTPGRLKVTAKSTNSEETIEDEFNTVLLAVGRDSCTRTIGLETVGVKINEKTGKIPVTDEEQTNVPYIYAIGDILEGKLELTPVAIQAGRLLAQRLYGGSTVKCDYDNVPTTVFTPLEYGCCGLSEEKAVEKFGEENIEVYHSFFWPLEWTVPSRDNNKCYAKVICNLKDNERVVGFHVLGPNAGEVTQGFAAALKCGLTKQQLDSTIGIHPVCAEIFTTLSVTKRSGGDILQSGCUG
Sequence of Chromobox protein homolog 1 (Homo sapiens) (P83916 whole entry, looked up): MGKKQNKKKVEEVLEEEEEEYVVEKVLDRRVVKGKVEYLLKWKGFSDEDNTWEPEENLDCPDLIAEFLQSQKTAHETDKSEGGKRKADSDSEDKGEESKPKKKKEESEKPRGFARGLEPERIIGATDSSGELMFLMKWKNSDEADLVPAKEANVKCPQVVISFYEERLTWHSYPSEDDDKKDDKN
Sequence of Methanococcus maripaludis chaperonin (MmCpn) (Q6LX38 1-543): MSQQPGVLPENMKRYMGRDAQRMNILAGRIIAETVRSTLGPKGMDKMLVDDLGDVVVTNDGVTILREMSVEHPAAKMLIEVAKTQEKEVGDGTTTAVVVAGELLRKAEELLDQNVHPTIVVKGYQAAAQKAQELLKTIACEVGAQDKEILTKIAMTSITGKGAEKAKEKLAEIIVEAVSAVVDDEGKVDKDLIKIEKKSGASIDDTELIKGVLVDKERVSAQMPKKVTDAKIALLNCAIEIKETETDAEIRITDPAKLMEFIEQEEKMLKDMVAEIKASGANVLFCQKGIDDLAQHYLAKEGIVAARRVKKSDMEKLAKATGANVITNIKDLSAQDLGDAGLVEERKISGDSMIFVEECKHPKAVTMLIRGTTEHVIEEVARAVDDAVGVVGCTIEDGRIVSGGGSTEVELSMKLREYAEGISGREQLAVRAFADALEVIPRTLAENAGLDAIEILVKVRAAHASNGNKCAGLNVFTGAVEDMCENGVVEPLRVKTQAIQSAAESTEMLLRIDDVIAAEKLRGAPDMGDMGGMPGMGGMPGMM
Sequence of D(1A) dopamine receptor (Homo sapiens) (P21728 whole entry, looked up): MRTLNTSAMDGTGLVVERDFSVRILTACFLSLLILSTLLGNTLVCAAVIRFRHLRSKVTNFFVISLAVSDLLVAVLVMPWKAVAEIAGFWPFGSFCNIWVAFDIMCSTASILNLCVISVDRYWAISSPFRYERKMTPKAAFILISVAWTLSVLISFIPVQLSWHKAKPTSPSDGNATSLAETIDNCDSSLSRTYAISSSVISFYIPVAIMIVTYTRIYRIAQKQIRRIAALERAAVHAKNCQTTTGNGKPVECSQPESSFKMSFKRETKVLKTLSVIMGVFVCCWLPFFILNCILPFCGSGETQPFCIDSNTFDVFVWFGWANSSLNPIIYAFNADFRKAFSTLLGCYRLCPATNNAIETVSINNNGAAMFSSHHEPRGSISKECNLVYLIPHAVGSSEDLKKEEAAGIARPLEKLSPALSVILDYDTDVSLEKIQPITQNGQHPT
Sequence of Tumor susceptibility gene 101 protein (Homo sapiens) (Q99816 whole entry, looked up, the tested form may be a part): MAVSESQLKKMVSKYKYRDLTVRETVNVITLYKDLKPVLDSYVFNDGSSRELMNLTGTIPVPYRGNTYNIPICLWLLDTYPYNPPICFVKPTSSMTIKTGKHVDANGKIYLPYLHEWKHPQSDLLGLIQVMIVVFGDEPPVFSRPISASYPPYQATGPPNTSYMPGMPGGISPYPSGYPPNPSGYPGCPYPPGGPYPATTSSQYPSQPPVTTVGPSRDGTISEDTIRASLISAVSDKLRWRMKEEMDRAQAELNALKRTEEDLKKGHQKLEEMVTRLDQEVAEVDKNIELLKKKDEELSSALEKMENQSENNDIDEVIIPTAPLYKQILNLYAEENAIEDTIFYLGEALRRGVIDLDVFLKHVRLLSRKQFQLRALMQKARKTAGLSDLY

NC(N)=NCc1cccc(I)c1
not listed: [17] | [18] | [19] | [20]
inactive: all other assays above

CC(C)(C)NC[C@H](O)COc1nsnc1N1CCOCC1
not listed: [4] | [5] | [12] | [13] | [18] | [19] | [20]
inactive: all other assays above

CC(=O)OCC1=C(C(=O)O)N2C(=O)[C@@H](NC(=O)CSc3ccncc3)[C@H]2SC1
inactive: [18] | [5] | [12] | [13]
active: [9] 31.6 µM | [19] 2 µM

CCOC(=O)[C@H](CCc1ccccc1)N[C@@H](C)C(=O)N1[C@H](C(=O)O)C[C@H]2CCCC[C@@H]21
not listed: [5] | [12] | [13] | [18] | [19]
inactive: all other assays above

CN=C(N)NCCC[C@H](N)C(=O)O
not listed: [5] | [12] | [13] | [18] | [19]
inactive: all other assays above
